# Test results as given in ChEMBL document CHEMBL1201862, “PubChem BioAssay data set” (2004).
# Hit rate of the full screen: of about 400,000 compounds, about 2,100 (0.53%) were called active. Inconclusive results (about 14%) are left out. No rule for the calls is given here. What follows is part of a selection rich in actives, with near analogues and random picks from the rest.
# Molecular target: Ataxin-2 (Homo sapiens) (UniProt Q99700)
# Assay: qHTS for Inhibitors of ATXN expression.
# Format: functional
# Sequence of Ataxin-2 (Homo sapiens) (Q99700 whole entry): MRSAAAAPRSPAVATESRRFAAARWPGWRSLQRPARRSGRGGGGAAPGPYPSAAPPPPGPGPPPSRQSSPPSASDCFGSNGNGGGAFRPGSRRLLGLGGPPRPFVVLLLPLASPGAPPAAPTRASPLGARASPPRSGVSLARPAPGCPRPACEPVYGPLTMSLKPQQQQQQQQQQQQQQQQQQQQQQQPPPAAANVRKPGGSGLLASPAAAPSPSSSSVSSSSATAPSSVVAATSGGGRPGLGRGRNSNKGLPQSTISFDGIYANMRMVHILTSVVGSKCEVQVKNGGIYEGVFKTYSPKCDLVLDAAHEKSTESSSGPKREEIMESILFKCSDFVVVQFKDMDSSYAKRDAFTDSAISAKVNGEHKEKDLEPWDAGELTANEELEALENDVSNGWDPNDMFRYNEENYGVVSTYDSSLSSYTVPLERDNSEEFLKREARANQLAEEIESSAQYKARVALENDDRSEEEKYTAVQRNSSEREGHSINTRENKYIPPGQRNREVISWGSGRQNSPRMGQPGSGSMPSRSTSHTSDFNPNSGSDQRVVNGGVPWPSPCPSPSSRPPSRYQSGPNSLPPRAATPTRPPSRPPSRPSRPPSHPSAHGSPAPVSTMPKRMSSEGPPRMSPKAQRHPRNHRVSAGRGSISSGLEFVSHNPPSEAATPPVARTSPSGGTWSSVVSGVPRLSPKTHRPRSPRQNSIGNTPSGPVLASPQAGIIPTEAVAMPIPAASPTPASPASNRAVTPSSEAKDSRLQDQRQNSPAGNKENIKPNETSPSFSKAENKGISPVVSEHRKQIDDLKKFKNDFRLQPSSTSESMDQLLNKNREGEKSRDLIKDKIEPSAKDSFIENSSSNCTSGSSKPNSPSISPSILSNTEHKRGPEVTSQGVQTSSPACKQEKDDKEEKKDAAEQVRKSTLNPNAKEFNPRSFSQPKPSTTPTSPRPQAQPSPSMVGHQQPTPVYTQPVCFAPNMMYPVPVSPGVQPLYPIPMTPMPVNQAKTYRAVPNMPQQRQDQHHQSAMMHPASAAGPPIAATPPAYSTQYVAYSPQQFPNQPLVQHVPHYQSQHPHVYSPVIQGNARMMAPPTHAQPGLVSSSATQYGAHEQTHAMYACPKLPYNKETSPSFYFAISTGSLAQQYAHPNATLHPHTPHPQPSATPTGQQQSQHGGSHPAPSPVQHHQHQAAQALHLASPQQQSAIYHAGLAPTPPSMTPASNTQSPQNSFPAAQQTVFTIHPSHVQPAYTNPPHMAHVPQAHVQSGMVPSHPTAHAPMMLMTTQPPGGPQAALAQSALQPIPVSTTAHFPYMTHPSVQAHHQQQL
row,Structure (SMILES),Potency
1,COc1ccc(NC(=O)CC2Sc3ncnn3C2=O)cc1 (stereo not drawn),39.8 µM (active)
2,O=C(NNC(=O)c1cc(-c2ccc(Br)cc2)nc2ccccc12)c1csc(N2CCOCC2)n1,inactive
3,Cc1ccc(C(=O)NCC(=O)N/N=C/c2cccs2)cc1[N+](=O)[O-],inactive
4,Cc1ccc(-n2c(=O)c(C#N)cc3c(=O)n4ccccc4nc32)cc1C,inactive
5,COc1cccc(OC)c1C(=O)Nc1ccccc1Sc1ccccc1,inactive
6,CCCCCn1c(N)c(C#N)c2nc3ccccc3nc21,inactive
7,CCn1c(=O)c(C(=O)Nc2ccc(C)cc2)c(O)c2ccccc21,inactive
8,O=C(Cn1sc2ccccc2c1=O)Nc1ccc(F)cc1,31.6 µM (active)
9,C=CC[C@@H](CC(=O)N[C@@H](CO)Cc1ccccc1)C(=O)N[C@H](COC(=O)[C@H](CC=C)CC(=O)OC(C)(C)C)Cc1c[nH]c2ccccc12,28.2 µM (active)
10,COc1ccc(Cl)cc1NC(=O)CN1C(=O)NC(C)(Cc2ccc(OC)c(OC)c2)C1=O (stereo not drawn),inactive
11,O=c1[nH]cc(/N=C/c2cc(Cl)cc(Cl)c2O)c(=O)[nH]1,inactive
12,COc1ccccc1C(=O)Nc1nc2n(n1)C(c1ccc(F)cc1)C=C(c1ccc(Cl)cc1)N2 (stereo not drawn),inactive
13,O=C(COC(=O)c1c2c(nc3ccccc13)/C(=C\c1ccco1)CC2)NC1CCCC1,inactive
14,Nc1ccc2c(c1)C/C(=C/c1ccco1)C2=O,inactive
15,O=C(c1ccc(F)cc1)C1CCN(S(=O)(=O)c2ccccc2)CC1,inactive
16,N#Cc1cc2c(=O)n3ccccc3nc2n(Cc2cccnc2)c1=O,inactive
17,CCCN1C(=O)/C(=C/c2c(N3CCNC(=O)C3CC(=O)OCC)nc3c(C)cccn3c2=O)SC1=S (stereo not drawn),inactive
18,CCOC(=O)c1c(NC(=O)c2ccno2)c2cc([N+](=O)[O-])ccc2n1C,inactive
19,C/C(=N\NC(=O)c1nc2ccccn2c1C)c1cc2ccccc2o1,inactive
20,CN1CCc2c(sc3c2C(=O)NC(c2ccc(-c4ccc(Cl)cc4)o2)N3)C1 (stereo not drawn),inactive
21,CCN(CC)CCCNC(=O)c1cn(-c2cccc(OC)c2)c(=O)c2ccccc12,inactive
22,Cc1ccc(NC(=O)Cn2c(O)c(N=NC(=O)c3cc4ccccc4cc3O)c3ccccc32)cc1,8.91 µM (active)
23,Cc1cccc(N=C(S)N=Nc2c(O)n(CN3CCOCC3)c3ccccc23)c1C,6.31 µM (active)
24,CC(C)(C)C(=O)Oc1ccc2cc(-c3ccc4ccccc4n3)c(=O)oc2c1,inactive
25,Cc1ccc(-c2nn3c(C)nnc3s2)cc1NC(=O)c1ccc(-c2ccc(Cl)cc2Cl)o1,8.91 µM (active)
26,COc1cc(/C=C/c2ccc3cccc(O)c3n2)ccc1O,inactive
27,Clc1cccc(Nc2nc(-c3ccncc3)cs2)c1,inactive

row,Structure (SMILES),Potency
1,COc1ccc(OC)c2sc(NC(=O)c3ccc(Cl)s3)nc12,inactive
2,CC(C)c1cccc(-c2csc(C(O)c3ccc(F)c(F)c3)n2)c1 (stereo not drawn),39.8 µM (active)
3,O=C(Cn1ncc2c1-c1ccccc1OC2)Nc1ccc(Cl)cn1,inactive
4,O=C(COC(=O)Cc1ccsc1)NNC(=O)c1ccccc1,inactive
5,COc1ccc(C2=NN(c3ccccc3)C(c3cccs3)C2)cc1 (stereo not drawn),inactive
6,CC1CCCCC12NC(=O)N(CC(=O)OCc1cccc(F)c1)C2=O (stereo not drawn),inactive
7,COC(=O)CCCC(=O)NC1CCCc2c1cnn2-c1ccc(F)cc1F (stereo not drawn),inactive
8,Cc1sc2nc(-c3ccccn3)nc(O)c2c1-c1ccccc1,inactive
9,CCN(CC)c1ccc(N=Nc2nc[nH]n2)cc1,10 µM (active)
10,COc1cc2c3nnc(-c4ccc(F)cc4)c-3cn(Cc3cccc(F)c3)c2cc1OC,inactive
11,O=C(c1ccccc1)c1cccc(C(=O)c2ccccc2)c1,inactive
12,CCC1Cc2c(nc(N)c3c(N)nc(N4CCCCC4)c(C#N)c23)O1 (stereo not drawn),inactive
13,O=C1/C(=C\Nn2cnnc2)c2ccccc2C(=O)N1c1ccccc1F,inactive
14,O=C(CN1C(=O)/C(=C\c2ccccc2Cl)Oc2ccccc21)NCc1cccnc1,inactive
15,CNC(=O)c1ccc(-c2sc3nc(N4CCOCC4)c4c(c3c2N)CCCC4)o1,inactive
16,CC(=O)Nc1ccc(S(=O)(=O)NCCc2cn3nc(C)c(C)nc3n2)cc1,inactive
17,CN1CCN(c2ccc3sc(-n4ccc5ccccc54)nc3c2)CC1,39.8 µM (active)
18,Nc1c(C(=O)C2CC2)sc2nc(-c3ccccc3)cc(C(F)(F)F)c12,inactive
19,CCOC(=O)N(C)[C@H]1C[C@H]2c3[nH]c4ccccc4c3CCN2C[C@H]1[C@H](C)O,inactive
20,O/N=C1\CCCc2ccc3ccccc3c21,inactive
21,O=C(CCl)N1CCCC1c1ccc2c(c1)OCCO2 (stereo not drawn),35.5 µM (active)
22,CCN(CC)CCCNC(=O)c1cc2c(-c3ccc(Cl)cc3)nn(C)c2s1,17.8 µM (active)
23,O=C(NCCN1CCCOC1=O)C(=O)NCCN1CCCOC1=O,inactive
24,CC(C)(C)OC[C@H](NC(=O)c1[nH]cnc1C(=O)Nc1ccccc1F)C(=O)OC(C)(C)C,35.5 µM (active)
25,CC(C)OC(=O)CSc1nc(Cc2ccccc2)nc2ccccc12,inactive
26,CC(=O)Nc1c(-c2ccccc2)nc2ccc(Cl)cn12,inactive
